What was measured:
[1] = target: T1, Aspartate--tRNA(Asp/Asn) ligase (Mycobacterium tuberculosis (strain ATCC 25618 / H37Rv)) (UniProt P9WFW3); experiment: Assay for Asp RNA synthetase-1 from Mycobacterium tuberculosis; type: functional; parameters: scale not given: direction of the effect not stated beside the values; details: 30 µM; also: in the data most compounds retested in dose-response had high values
T1 sequence (whole entry): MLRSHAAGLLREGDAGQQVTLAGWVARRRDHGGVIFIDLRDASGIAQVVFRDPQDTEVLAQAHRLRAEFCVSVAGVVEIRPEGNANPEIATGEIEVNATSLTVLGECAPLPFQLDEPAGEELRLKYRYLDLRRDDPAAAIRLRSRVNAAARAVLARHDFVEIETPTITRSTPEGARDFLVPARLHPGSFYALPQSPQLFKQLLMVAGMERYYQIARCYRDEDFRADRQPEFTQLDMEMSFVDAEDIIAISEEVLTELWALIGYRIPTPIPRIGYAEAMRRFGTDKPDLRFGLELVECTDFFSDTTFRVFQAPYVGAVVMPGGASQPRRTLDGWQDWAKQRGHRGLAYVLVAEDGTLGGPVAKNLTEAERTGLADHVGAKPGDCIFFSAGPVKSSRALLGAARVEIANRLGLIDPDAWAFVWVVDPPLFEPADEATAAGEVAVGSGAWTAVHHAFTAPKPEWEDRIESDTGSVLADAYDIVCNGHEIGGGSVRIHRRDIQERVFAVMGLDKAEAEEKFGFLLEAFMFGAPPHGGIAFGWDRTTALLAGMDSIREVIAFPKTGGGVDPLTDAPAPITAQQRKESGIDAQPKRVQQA

[2] = target: Shiga toxin 2 (Escherichia coli O157:H7) (UniProt P09385+P09386); experiment: E. coli 0.157:H7 Shiga Toxin SOP - stx2 screening assay; type: functional; parameters: scale not given: direction of the effect not stated beside the values; details: 30 µM

CN(Cc1ccco1)C[C@H]1OC[C@@H]2CCN(Cc3cccnc3)C[C@@H]21
Percent Effect [1]: 3.55% | Percent Effect [2]: -24.2%

CC(=O)N(Cc1ncc(C(C)C)o1)C1CCN(CCn2cccn2)C1 (configuration not stated)
Percent Effect [1]: -1.37% | Percent Effect [2]: 3.59%

Cc1cnn(CCNCc2ccccc2Oc2cccnc2)c1
Percent Effect [1]: 10.1% | Percent Effect [2]: -15.5%

CC(C(=O)NCCCn1ccnc1)n1cc(Br)cn1 (configuration not stated)
Percent Effect [1]: 3.33% | Percent Effect [2]: -54.3%

Cc1ccc(N2CCCC(NCc3ccncc3)C2)nn1 (configuration not stated)
Percent Effect [1]: 0.131% | Percent Effect [2]: -14.5%

CC(C)Oc1ncccc1CNC(=O)c1cc[nH]n1
Percent Effect [1]: -1.4% | Percent Effect [2]: 18.4%

CN(Cc1ccc(F)cc1)C(=O)CN1CCOC(Cn2cncn2)C1 (configuration not stated)
Percent Effect [1]: 3.63% | Percent Effect [2]: -0.222%

CC(C)(C)C(=O)Cn1nc(-c2ccccc2F)ccc1=O
Percent Effect [1]: -2.79% | Percent Effect [2]: -9.41%

Cc1ccc(CNC(=O)CN2C=Nc3ccccc3S2(=O)=O)s1
Percent Effect [1]: -0.759% | Percent Effect [2]: 9.11%

CC[C@@H](CO)NC(=O)c1coc(COc2ccc(OC)cc2)n1
Percent Effect [1]: 6.33% | Percent Effect [2]: -5.46%

CC1CCN(c2ncc3c(n2)CN(c2ccccc2)C3=O)CC1
Percent Effect [1]: 3.06% | Percent Effect [2]: -36.5%

Cc1cncc(C(=O)N2CCCC(C(=O)CCc3ccccc3)C2)c1 (configuration not stated)
Percent Effect [1]: 13.2% | Percent Effect [2]: -26.1%

COC(=O)CCC(=O)N1CCc2[nH]nc(-c3ccc(F)c(F)c3)c2C1
Percent Effect [1]: 5.15% | Percent Effect [2]: -11.9%

O=C(NCCCN1CCCC1)c1n[nH]c(=O)c2ccccc12
Percent Effect [1]: -3.43% | Percent Effect [2]: -6.83%

COCCNC(=O)C1(c2ccccc2C)CCOCC1
Percent Effect [1]: -1.82% | Percent Effect [2]: 19.2%

Cc1[nH]ccc1C(=O)N1CCC(c2nnc(Cn3cccn3)n2C)CC1
Percent Effect [1]: -2.14% | Percent Effect [2]: -9.29%

Cn1cc(CN2CCC3(CC2)CC(c2ccncc2)C(=O)N3)cn1 (configuration not stated)
Percent Effect [1]: 12.5% | Percent Effect [2]: -4.24%

Cc1nc(CN2CCN(C(=O)c3ccn(C)c(=O)c3)CC2)cs1
Percent Effect [1]: 4.03% | Percent Effect [2]: -43.8%

O=C(c1cccs1)N1C[C@H]2CC[C@@]3(N=C(c4ccccc4)NC3=O)[C@H]2C1
Percent Effect [1]: -3.42% | Percent Effect [2]: -42.8%

CC1CN(CC(=O)Nc2nncs2)CCN1c1nccs1 (configuration not stated)
Percent Effect [1]: 4.78% | Percent Effect [2]: 27.5%

c1ccc(N2CCCC3(COCCN(c4nccs4)C3)C2)nc1 (configuration not stated)
Percent Effect [1]: 3.08% | Percent Effect [2]: -3.13%

CCC(=O)NC1CCN(c2cccc(CC)c2)CC1
Percent Effect [1]: 1.79% | Percent Effect [2]: 5.5%

CS(=O)(=O)N1CCOCC2(CCN(C(=O)c3cccnc3)CC2)C1
Percent Effect [1]: -2.76% | Percent Effect [2]: -13.1%

O=C1CN(Cc2nnc(-c3ccccc3Br)o2)CCN1
Percent Effect [1]: -4.51% | Percent Effect [2]: -24.1%

CC(C)c1nc(C(=O)N2CCOCC2CC(=O)c2ccco2)c[nH]1 (configuration not stated)
Percent Effect [1]: -0.629% | Percent Effect [2]: -1.83%

Cc1nc(C2(O)CCCNCC2)sc1CCOc1ccc(Cl)cc1 (configuration not stated)
Percent Effect [1]: -4% | Percent Effect [2]: -45.5%

CC(C)(O)CN1CCN(C(=O)c2cc(Cl)cc3cccnc23)CC1
Percent Effect [1]: -3.59% | Percent Effect [2]: -18%

Cc1ccc(-c2nc(CNCC3CN(C)CCO3)cs2)o1 (configuration not stated)
Percent Effect [1]: 1.27% | Percent Effect [2]: -23.7%

COc1ccc(OCC(=O)NS(=O)(=O)c2cc(F)ccc2F)cc1
Percent Effect [1]: -1.01% | Percent Effect [2]: -20.6%

CCOC(=O)C1CCN(Cc2csc(C(C)(C)C)n2)CC1
Percent Effect [1]: -9.34% | Percent Effect [2]: -1.05%

CCn1ccnc1CN1CCC(N(C)Cc2ncc(C)o2)C1 (configuration not stated)
Percent Effect [1]: -4.45% | Percent Effect [2]: -39.6%

CCc1cnc(N2CC3(CCN(C(=O)c4ccoc4)C3)C2)nc1
Percent Effect [1]: -4.49% | Percent Effect [2]: -30.6%

CCc1nc(C)c([C@H]2CN(C)C[C@@H]2C(=O)NCCc2cnccn2)[nH]1
Percent Effect [1]: -1.15% | Percent Effect [2]: -9.87%

CCCc1n[nH]c(C2CN(CCNS(=O)(=O)CC)CCO2)n1 (configuration not stated)
Percent Effect [1]: 2.63% | Percent Effect [2]: -17%

COC(=O)c1cccn1C1CCN(CC(=O)NC2CCCCC2)CC1
Percent Effect [1]: -1.64% | Percent Effect [2]: 1.4%

Cc1ccccc1S(=O)(=O)N1CCCCC1c1ccn[nH]1 (configuration not stated)
Percent Effect [1]: 0.632% | Percent Effect [2]: 35.1%

CC(C)N1CCCC2(CCN(C(=O)CCCn3cncn3)C2)C1=O (configuration not stated)
Percent Effect [1]: -0.717% | Percent Effect [2]: 11.1%

Cn1ccc(C(=O)NCc2cccc(CN3CCCC3)c2)cc1=O
Percent Effect [1]: 1.53% | Percent Effect [2]: -46.4%

Cn1ccnc1-c1cccc(NC(=O)NCCCO)c1
Percent Effect [1]: -2.56% | Percent Effect [2]: -54.8%

COc1cccc(CNC(=O)C(c2cccc(F)c2)N2CCOCC2)c1 (configuration not stated)
Percent Effect [1]: 1.86% | Percent Effect [2]: -6.55%

CN(Cc1cc2c(cc1OC(F)F)OCO2)Cc1nccn1C
Percent Effect [1]: 3.96% | Percent Effect [2]: 2.09%

CN(C)c1ccc(CNc2cncc(-n3cccn3)n2)cc1
Percent Effect [1]: -4.37% | Percent Effect [2]: -28%

CCc1ccc(NC(=O)N2C[C@H]3C[C@H](C(=O)NC)[C@@H](C2)O3)cc1
Percent Effect [1]: 3.34% | Percent Effect [2]: -5.17%

CC(C)n1cnc2c1C(C(=O)NCCC#N)N(Cc1ccccc1)CC2 (configuration not stated)
Percent Effect [1]: -1.11% | Percent Effect [2]: -31.8%

OC(CN1CCOCC1)CN1CCc2c(ncn2C2CC2)C1 (configuration not stated)
Percent Effect [1]: -8.33% | Percent Effect [2]: -43.3%

Fc1ccc(CN2CCC(c3nccnc3-n3ccnc3)CC2)cc1
Percent Effect [1]: -5.52% | Percent Effect [2]: -0.684%

From ChEMBL document CHEMBL3988442, “University of Dundee, Small-Polar-MMV Screening Library” (2021)
